Source: PubChem BioAssay (Milwaukee Institute for Drug Discovery)
Cy5 interf NS3h – enhances or quenches Cy5 fluorescence in NS3h assay. fluorescence interference ratio at 100 µM. Cy5-dT15 DNA with NS3h, fluorescence interference; actives lie on both sides; signal over control mean, under 1 quenches. hit rate 6% among 16,000;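 active means compound fluorescence over control fluorescence at most 0.8, a quencher, or at least a set upper limit, an enhancer; inactive means ratio between 0.8 and the set upper limit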
HCV NS3h FP – hepatitis C NS3 helicase inhibition, primary screen; NS3h Cy5-dT15 DNA binding, fluorescence polarization; inhibition, % at 100 µM; hit rate 1.6% among 16,000;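 active means inhibition above the average over every tested compound plus 3 SD, cut at about 40% in these data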
* marks the source's active call; other numbers are inactive results. Hits are enriched below; roughly 7.6% of the tested compounds scored in any of these assays.

SMILES	Cy5 interf NS3h	HCV NS3h FP
COc1ccc(-c2nn(-c3ccccc3)cc2/C=c2\sc3nc(-c4ccc(C)cc4)nn3c2=O)cc1	0.92	10
CCOC(=O)CNC(=O)c1cccc(Cl)c1	1.1	-24
O=C1NC(=O)N(c2ccc(Cl)cc2)C(=O)/C1=C/c1cccs1	1	8
O=C(NCCOc1ccc(F)cc1)c1ccccc1-c1ccccc1	0.69*	24
O=C1C2C3C=CC(C4CC34)C2C(=O)N1c1ccc(Cl)cc1 (stereo not given)	0.92	-4
CC(=O)Oc1cccc(N2C(=O)c3ccc(C(=O)Nc4cccc(C(=O)NCC(C)C)c4)cc3C2=O)c1	0.73*	15
Cn1nnnc1SCC(=O)Nc1ccccc1	1	-6
CC(C)CC(NC(=O)c1ccco1)C(=O)O (stereo not given)	1	3
Cc1cc(C)n2nc(-c3ccc(F)cc3)cc2n1	0.67*	21
COc1cc(/C=C2\SC(=S)N(C(C)C(=O)O)C2=O)ccc1O (stereo not given)	1	14
Cc1ccc(OCC(=O)Nc2ccc(Cl)c(Cl)c2)c(Br)c1	1	3
CC(C)N(Cc1ccccc1)C(=O)CCCOc1ccc(Cl)cc1Cl	1	9
CC(C)CN1C(=O)c2ccc(C(=O)Nc3c[nH]c(=O)[nH]c3=O)cc2C1=O	0.66*	6
O=C(CC(c1ccccc1)c1ccccc1)Nc1ccc(Cl)cn1	0.66*	9
COc1cc(/C=C2\SC(=S)N(CC(C)C)C2=O)ccc1O	0.8*	17
CN1CCN(c2ccc(/C=C3\Sc4ccccc4C3=O)cc2[N+](=O)[O-])CC1	0.79*	-3
COc1cc(OC)c([N+](=O)[O-])cc1C=O	0.65*	9
CN(C1=NC(=O)/C(=C\c2ccc(Cl)cc2)S1)c1ccc(O)cc1	0.98	8
COc1cc(C(=O)Oc2ccc3c(C)cc(=O)oc3c2C(C)=O)cc(OC)c1OC	1.2	12
NS(=O)(=O)c1ccc(NC(=O)CN2C(=O)C(=O)N(c3ccccc3)C2=O)cc1	1.1	-3
COc1ccc(N2C(=O)NC(=O)/C(=C\c3cc(OC)c(OC)cc3OC)C2=O)cc1	1	1
CCOC(=O)c1c(NC(=O)/C=C\C(=O)O)sc(C(=O)Nc2ccccc2)c1C	0.94	19
Cc1cc(Nc2cccc(F)c2)n2c(nc3ccccc32)c1C#N	1	2
Cc1ccc(C(=O)Nc2ccc(S(=O)(=O)N3CCCC3)cc2)cc1	1.1	10
NC1=NC(=O)/C(=C/c2cccc(Oc3ccccc3)c2)S1	0.97	-1
SMILES	Cy5 interf NS3h	HCV NS3h FP
Cc1ccc(C)c(Nc2cc(C)c(C#N)c3nc4ccccc4n23)c1	1	21
Cc1cc(C)cc(NC(=O)C2CC(=O)N(c3ccc(Cl)cc3)C2)c1 (stereo not given)	1	9
Cc1ccc(O)c(NC(=O)c2cnn3c(C(F)(F)F)cc(-c4ccco4)nc23)c1	0.58*	1
CCCCOc1ccc(NC(=O)CSCC(=O)Nc2ccc3ccccc3c2)cc1	1	10
CCOc1ccc(N2C(=O)NC(=O)/C(=C\c3ccc(OCC)c(Cl)c3)C2=O)cc1	1	14
COC(=O)c1ccccc1NC(=O)c1cnn2c(C(F)(F)F)cc(-c3ccccc3)nc12	0.65*	-1
COc1cc(-c2cc(C(F)(F)F)n3ncc(C(=O)Nc4cccc5ccccc45)c3n2)cc(OC)c1OC	1.1	-1
CCn1c2ccccc2c2cc(C3C(C(=O)OC)=C(C)NC4=C3C(=O)CCC4)ccc21 (stereo not given)	0.88	33
O=C1NC(=O)N(c2cccc(F)c2)C(=O)/C1=C/c1ccc(O)c(Cl)c1	1	27
COc1ccccc1/C=N\NC(=O)C(C)Oc1ccc(Cl)cc1 (stereo not given)	0.95	7
COc1ccc(OC)c(N(CC(=O)Nc2cc(C)cc(C)c2)S(C)(=O)=O)c1	0.96	-1
COC(=O)c1cnn2c(C(F)(F)F)cc(-c3ccccc3)nc12	1	10
COc1ccc(CCNC(=O)C(=O)NCCCOC(C)C)cc1	1.1	6
O=C1c2cccc3cccc(c23)C(=O)N1/N=C\c1ccc(Br)cc1	0.86	-53
COC(=O)c1ccccc1NC(=O)c1cc2nc(-c3ccccc3)cc(C)n2n1	0.73*	14
Cc1ccc(N(CC(N)=O)S(=O)(=O)c2ccccc2)c(C)c1	1.1	-16
Cc1cc(Nc2cccc(O)c2)n2ncnc2n1	0.69*	9
O=C(Nc1cc(C(F)(F)F)ccc1Cl)C(c1ccccc1)c1ccccc1	0.77*	25
Cc1ccc(-c2[nH]n3c(=O)cc(-c4ccc([N+](=O)[O-])cc4)nc3c2C)cc1	0.79*	-6
Cc1ccc(S(=O)(=O)Nc2ccc(OC(=O)c3ccc(Cl)cc3)cc2)c(C)c1	0.99	1
O=C(Cc1ccc(F)cc1)NCc1ccccc1	0.59*	3
O=C(c1ccc(Cl)cc1)N1CCC(Cc2ccccc2)CC1	0.98	8
COc1ccc(N2C(=O)/C(=C\c3ccccc3C)SC2=S)cc1	1.2*	10
COc1cc(C2C3=C(CC(C)(C)CC3=O)OC3=C2C(=O)CC(C)(C)C3)ccc1OCc1ccc([N+](=O)[O-])cc1	0.8*	10
CC(=O)c1c(C)nc2ccc(OC(F)(F)F)cc2c1-c1ccccc1	0.93	8
SMILES	Cy5 interf NS3h	HCV NS3h FP
COc1cc(C=C2C(=O)N(C)C(=O)N(C)C2=O)ccc1OCc1ccccc1Cl	1	5
O=[N+]([O-])c1ccc(N2CCN(S(=O)(=O)c3ccccc3)CC2)cc1Sc1cccc2cccnc12	0.97	14
COCCN1C(=O)/C(=C\c2ccccc2[N+](=O)[O-])C(C(=O)OC)=C1C	0.85	7
CCOC(=O)c1c(-c2ccccc2)oc2cc(Br)c(OC(=O)CC)cc12	0.95	10
O=C(NC(=S)Nc1ccc2oc(-c3ccc(F)cc3)nc2c1)c1ccco1	1.1	-16
Cc1ccc(OCC(=O)N2CCN(c3ccc([N+](=O)[O-])cc3)CC2)cc1C	0.91	-2
CCOC(=O)c1c(-c2ccccc2)oc2ccc(OCC(=O)OCc3ccccc3)cc12	0.88	12
Cc1ccc(NC(=S)NC(=O)C(=O)Nc2ccccc2)cc1	0.72*	10
CCCOC(=O)c1ccc(NC(=O)COc2ccc3ccccc3c2)cc1	1.1	8
COc1ccc(C(=O)NCc2ccccc2C)cc1	1	4
N#Cc1c(-c2ccccc2)cc(-c2ccc(Br)cc2)nc1N	1.1	6
O=C1C2=C(Nc3[nH]n(-c4ccccc4)c(=O)c3C2c2ccccc2)c2ccccc21 (stereo not given)	0.76*	6
COc1cc(CN2CCN(Cc3ccc(Br)cc3)CC2)cc(OC)c1	0.94	-9
Cc1cccn2c(=O)c(/C=C3\SC(=S)N(Cc4ccccc4)C3=O)c(NCCCn3ccnc3)nc12	0.59*	7
O=C(NCc1cccs1)C(=O)Nc1cccc(C(F)(F)F)c1	0.86	11
CC(C)(C)OC(=O)COc1cc2oc(=O)cc(-c3ccccc3)c2cc1Cl	1.1	9
O=C1C(=O)N(c2nncs2)C(c2cccc(Br)c2)C1=C(O)c1ccc(F)cc1 (stereo not given)	0.85	-1
Cc1ccc2oc(-c3cccc(N)c3C)nc2c1	0.56*	9
O=C(CSc1nnc(-c2ccco2)n1-c1ccccc1)Nc1ccccc1[N+](=O)[O-]	0.98	4
